PLAP act: activates human placental alkaline phosphatase; activation fold at 20 µM; purified PLAP enzyme, luminescent substrate read-out; hits give high values; AID 696; 1.2% of 96,000 active; P05187; in the data active = activation fold above about 2
Target sequence (P05187 whole entry, looked up): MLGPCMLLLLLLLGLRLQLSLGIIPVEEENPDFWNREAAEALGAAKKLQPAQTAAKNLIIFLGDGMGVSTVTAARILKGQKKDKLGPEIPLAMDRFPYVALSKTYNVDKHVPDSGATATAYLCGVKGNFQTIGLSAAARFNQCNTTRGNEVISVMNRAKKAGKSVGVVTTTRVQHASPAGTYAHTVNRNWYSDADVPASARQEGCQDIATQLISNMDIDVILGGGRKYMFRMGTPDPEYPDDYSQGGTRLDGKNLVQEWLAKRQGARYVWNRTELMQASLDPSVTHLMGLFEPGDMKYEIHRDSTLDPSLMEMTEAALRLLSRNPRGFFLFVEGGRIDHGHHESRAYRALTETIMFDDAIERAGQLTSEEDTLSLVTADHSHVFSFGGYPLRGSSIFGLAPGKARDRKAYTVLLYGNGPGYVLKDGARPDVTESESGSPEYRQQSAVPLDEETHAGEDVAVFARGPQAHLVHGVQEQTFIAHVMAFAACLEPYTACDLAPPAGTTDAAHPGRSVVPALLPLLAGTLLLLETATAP
CYP2C19 activ: increases human CYP2C19 enzyme activity; recombinant CYP2C19, luciferin-H EGE luminescence; hits give high values; 0 = fully inhibited enzyme, 1 = untreated enzyme; activation factor at 5 µM; 96,000 tested, under 10 active; AID 1025;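 active = activation factor of at least 2 at 5 µM in the primary screen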;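 note: 0 = wells with 2.5 mM tranylcypromine and 1 = vehicle-only wells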
CYP2C19 inh: blocks human cytochrome P450 2C19. CYP2C19 Supersomes, luciferin-H EGE luminescence, 30 min. inhibition, % at 5 µM. P33261. 21% of 96,000 active. AID 778;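 active = CYP2C19 inhibition above a set limit at 5 µM in the primary screen, cut at about 50% in these data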;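 note: plate controls were negative control wells for no effect and 2.5 mM tranylcypromine positive control for full effect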
CYP2C9 inhib: inhibitors of human CYP2C9; P11712; 20% of 96,000 active; inhibition, % at 5 µM; CYP2C9 Supersomes, luciferin-H conversion, luminescence; AID 777;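 active = blocking of liver enzyme CYP2C9 beyond about 50% at 5 µM, limit read from the data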
CYP2C9 act: increases human cytochrome P450 2C9 activity. P11712. recombinant CYP2C9, luciferin-H conversion, luminescence; hits give high values; factor 1 = untreated enzyme, 0 = blocked. activation factor at 5 µM. 1.4% of 96,000 active. AID 1024;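 active = activation factor of 2 or more for CYP2C9 at a 5 µM dose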;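 note: 0 = sulfaphenazole-blocked wells and 1 = vehicle-only wells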
Numbers without * were called inactive; . = not tested or not shown. Only some compounds are listed: those with a hit (about 31% of all), similar ones and a draw of the others.

SMILES	PLAP act	CYP2C19 activ	CYP2C19 inh	CYP2C9 inhib	CYP2C9 act
CC(=O)Nc1sc(C)c(C)c1C(=O)OC1CCOC1=O (stereo not drawn)	1.2	0.4	55*	77*	0.2
CCCC(c1nnnn1CCOC)N1CCN(C(=O)c2ccco2)CC1 (stereo not drawn)	1.1	0.5	50*	44	0.6
Cn1c(SCC(=O)N2CCN(c3ccccc3)CC2)nnc1-c1c[nH]c2ccccc12	1.7	0.5	54*	16	0.8
c1ccc(-c2noc(-c3ccncc3)n2)nc1	0.9	0.3	68*	25	0.7
COc1ccc(NS(=O)(=O)c2ccc(NC(=O)C3CCCO3)cc2)cc1 (stereo not drawn)	1.5	0.3	69*	65*	0.3
Cc1ccc(S(=O)(=O)N(C)CC(O)Cn2c3ccccc3c3ccccc32)cc1 (stereo not drawn)	1.7	0.6	44	88*	0.1
CCOC(=O)C1CCCN(CCC(=O)Nc2cccc(F)c2)C1 (stereo not drawn)	1	0.7	25	28	0.7
Cc1ccc(C2NC(c3ccc(C)cc3)C(C)C(=NO)C2C)cc1 (stereo not drawn)	1.1	0.1	93*	51*	0.5
COc1ccccc1/C=C/C(=O)c1ccc(Cl)cc1	0.8	0.8	24	1	1
COC(=O)c1c(C)oc2ccc(N(C(=O)c3ccncc3)S(=O)(=O)c3ccc(C)cc3)cc12	1.7	0	100*	98*	0
O=C(OCc1c(F)cccc1Cl)c1cnccn1	1	0.9	6	-34	1.3
N#CC1=C(N)Oc2n[nH]c(-c3cccs3)c2C1c1cccs1 (stereo not drawn)	1	1	4	15	0.8
CNc1nc(SCc2ccc(C)cc2)nc2c1CCCC2	0.8	0	96*	73*	0.3
COc1nc(-c2ccccc2)c2c(c1C#N)CC(C)(C)OC2	0.9	0.2	78*	47	0.5
O=C(O)CCC(=O)NNC(=O)CCCOc1ccc(Cl)cc1Cl	0.9	1.2	-21	-25	1.2
CN(C(=O)C1CCCO1)c1nnc(-c2ccccn2)s1 (stereo not drawn)	1.1	1.1	-6	-8	1.1
COc1ccc(-c2nn(C)c(=O)c3ccccc23)cc1NC(=O)Cn1nc(-c2ccccc2)c2ccccc2c1=O	1.2	0.6	45	72*	0.3
Cc1ccc(NS(=O)(=O)c2cc(C(=O)N3CCc4ccccc4C3)ccc2Cl)cc1	1.1	0.6	44	48	0.5
CCc1c(C)nc(N)n2c(SCC(=O)Nc3ccccc3)nnc12	0.9	0.9	14	18	0.8
CN(C)CC(=O)c1ccc(-c2ccccc2)cc1	1	1	-2	2	1
CCOC(=O)c1c(C)c(-c2ccccc2)n(CC(=O)N2CCCC2)c1C	1.5	0.1	88*	43	0.6
Cc1cccc(NC(=S)NNC(=O)CC(C)O)c1C (stereo not drawn)	2*	0.8	25	61*	0.4
O=C(CN(CCc1ccccc1)C(=O)Cn1nnc(-c2cccs2)n1)NCc1ccco1	0.9	0.4	56*	81*	0.2
CC(C)(C)C(=O)Nc1ccccc1C(=O)Nc1cc(Cl)ccc1Cl	0.9	0.7	29	61*	0.4
Cc1ccccc1Nc1c([N+](=O)[O-])ccc2c1=NC1(CCCCC1)N=2	1	0.8	16	12	0.9
SMILES	PLAP act	CYP2C19 activ	CYP2C19 inh	CYP2C9 inhib	CYP2C9 act
CCOC(=O)c1cnc2cc(Cl)c(OC)cc2c1NCC1CCCO1 (stereo not drawn)	1.1	0.7	28	70*	0.3
O=C(O)C1CC=CCC1C(=O)N1CCCC1 (stereo not drawn)	0.9	1.1	-10	9	0.9
O=C(CSc1nc2ccccc2[nH]1)NC(=O)NCc1ccco1	1.6	0.4	57*	22	0.8
Cc1cccc(C(=O)Nc2cc(OCc3cccc(F)c3)c(Cl)cc2Cl)c1	0.8	0.8	21	25	0.8
O=C(Nc1cc(C(F)(F)F)ccc1N1CCCCC1)c1cccc([N+](=O)[O-])c1	0.9	0.7	33	56*	0.4
N#Cc1nc(-c2ccco2)oc1NCc1ccco1	0.8	0.8	16	44	0.6
c1coc(Cn2c(SCc3nc4ccccc4[nH]3)nnc2-c2cccs2)c1	2.1*	0	98*	92*	0.1
CCCCOc1ccc(C(=O)NCC(=O)OC2CCOC2=O)cc1 (stereo not drawn)	0.8	1.2	-16	-11	1.1
Cn1nnnc1SCc1nnc(-c2ccc(Cl)cc2)o1	0.9	0.2	78*	14	0.9
c1ccc2c(c1)[nH]c1c(NCC3CCCO3)ncnc12 (stereo not drawn)	1	0.6	44	54*	0.5
Cc1ccc(N2CC(C(=O)NCC3CCCO3)CC2=O)cc1Cl (stereo not drawn)	1	1	2	-162	2.6*
O=C(COc1ccccc1Cl)Nc1cnn(Cc2ccccc2)c1	0.8	0.8	21	27	0.7
c1ccc(-c2nnc(SCCC3OCCCO3)o2)cc1	0.9	0.7	29	-16	1.2
CCCCn1c(NC(=O)c2ccc(Br)o2)c(S(=O)(=O)c2ccccc2)c2nc3ccccc3nc21	1.6	0.9	9	83*	0.2
COc1ccc(-c2nsc3c(SCC(=O)Nc4cc(C)ccc4C)ncnc23)cc1	0.9	1.1	-10	9	0.9
O=C(NCCCN1CCC(Cc2ccccc2)CC1)C1CC(=O)N(C2CCCCCC2)C1 (stereo not drawn)	1.7	0.8	21	44	0.6
COc1ccc(CCNC(=O)Cc2nn(C)c(=O)c3ccccc23)cc1OC	1	1.2	-21	-9	1.1
Clc1ccccc1OCc1nc(-c2ccncc2)no1	0.8	0	98*	98*	0
O=C1c2ccccc2C(=O)N1CCc1csc(-c2ccccc2)n1	1	0	100*	-36	1.4
CO/N=C\C(=N\Nc1ccc(OC)cc1)C(=O)c1ccccc1	0.9	0.7	30	44	0.6
O=C1C2CC=CCC2C(=O)N1c1n[nH]c(-c2ccccc2)n1 (stereo not drawn)	0.3	0.2	80*	92*	0.1
CC(C)Cc1[nH]c(=O)c(C#N)c2c1COC(C)(C)C2	0.9	0.5	46	-10	1.1
Cn1c(SCc2ccc(C#N)cc2)nnc1-c1ccccc1	0.8	0.6	44	20	0.8
COc1ccc(C(=O)C2CCCCC2=O)cc1 (stereo not drawn)	1	0.9	10	3	1
Cc1cc(=O)c2n(Cc3ccc(Cl)cc3)nc[n+]2[nH]1	1	0.6	36	26	0.7
CC(=O)Nc1cccc(Oc2ccc(-c3noc(C)n3)cc2)c1	1.1	0.2	76*	57*	0.4
CCOc1cc([C@H]2[C@@H]3CCCC[C@]3(O)CCN2CC(=O)NCc2ccco2)ccc1O	1.5	0.4	56*	54*	0.5

Screening results (PubChem)
